In the library only some 2.9% were active in any assay of this set; here they are far more common.
Hck-Nef inh: inhibitors of Nef-activated human Hck kinase, primary screen, biochemical, Z-Lyte FRET, 384-well, Hck-YEEI. actives 0.68% (n = 220,000). inhibition, % at 20 µM. Recombinant Hck-YEEI plus Nef, Z-Lyte FRET kinase assay. Tyrosine-protein kinase HCK (Homo sapiens), P08631. AID 463187, 2010;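 active = Hck-Nef kinase inhibition above about 50%, limit read from the data; inactive = inhibition below that limit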
Mcl1 Noxa PPI: Mcl-1/Noxa binding inhibitors, primary screen, biochemical, TR-FRET, 1536-well; inhibition, % at 21.7 µM; TR-FRET Mcl-1/Noxa peptide binding, 2 h; Induced myeloid leukemia cell differentiation protein Mcl-1 (Homo sapiens), Q07820; actives 1.5% (n = 220,000); AID 1022, 2008;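 active = compounds that cut the protein-peptide binding signal by more than 50% relative to plate controls in a single-dose test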;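 also: His-tagged Mcl-1 with rhodamine Noxa BH3 peptide and terbium anti-His antibody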
Target sequence (Q07820 whole entry, looked up): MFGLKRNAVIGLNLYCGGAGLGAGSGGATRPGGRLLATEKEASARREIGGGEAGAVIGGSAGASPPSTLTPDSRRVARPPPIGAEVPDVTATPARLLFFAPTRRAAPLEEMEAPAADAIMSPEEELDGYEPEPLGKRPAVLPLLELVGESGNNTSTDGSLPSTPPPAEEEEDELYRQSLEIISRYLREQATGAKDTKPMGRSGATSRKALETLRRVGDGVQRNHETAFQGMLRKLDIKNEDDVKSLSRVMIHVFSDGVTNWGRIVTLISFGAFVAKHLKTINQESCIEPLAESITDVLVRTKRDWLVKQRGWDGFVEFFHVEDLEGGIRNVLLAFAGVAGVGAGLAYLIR
Mcl-1 Bim block: inhibitors of Bim peptide binding to Mcl-1, primary screen, biochemical, bead-based flow cytometry, multiplex; inhibition, % at 10 µM; Induced myeloid leukemia cell differentiation protein Mcl-1 (Homo sapiens), Q07820; actives 0.1% (n = 190,000); AID 1009, 2008; Bim peptide-Mcl-1 binding; in the data active = inhibition above about 40%
14-3-3 Bad PPI: inhibitors of 14-3-3 zeta/Bad binding, primary screen, biochemical, TR-FRET, bovine 14-3-3 zeta. 14-3-3 protein zeta/delta (Bos taurus), P63103. TR-FRET 14-3-3zeta/Dy647-pBad peptide displacement, 1 h. inhibition, % at 21.7 µM. actives 0.71% (n = 220,000). AID 781, 2007;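 active = inhibition above about 70%, limit read from the data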
Target sequence (P63103 whole entry, looked up): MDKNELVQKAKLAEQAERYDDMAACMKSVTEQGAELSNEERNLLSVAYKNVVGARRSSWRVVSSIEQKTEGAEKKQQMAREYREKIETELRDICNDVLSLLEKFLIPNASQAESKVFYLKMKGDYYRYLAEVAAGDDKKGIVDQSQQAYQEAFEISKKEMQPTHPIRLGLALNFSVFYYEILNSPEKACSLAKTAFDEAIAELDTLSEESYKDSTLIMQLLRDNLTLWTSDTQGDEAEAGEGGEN
Pf gamet viab: late stage P. falciparum gametocyte viability inhibitors, primary screen, ATP luminescence, HTS; P. falciparum stage V gametocytes, 24 h; actives 0.065% (n = 150,000); inhibition, % at 10.9 µM;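 active = inhibition above the mean plus 3 SD of compounds within the control limits, set per campaign, cut at about 38% in these data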
Mcl1-Bid inh: Mcl-1/Bid binding inhibitors, primary screen, biochemical, TR-FRET, 1536-well | Induced myeloid leukemia cell differentiation protein Mcl-1 (Homo sapiens), Q07820 | TR-FRET Mcl-1/Bid-Dy647 peptide binding | inhibition, % at 21.7 µM | actives 0.97% (n = 220,000);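 active = compounds that cut the binding signal by more than half at the single screening dose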;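 also: His-tagged Mcl-1 with europium anti-His antibody binding Bid BH3 peptide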
Hck Nef conf: retest of Hck:Nef kinase inhibitor hits, confirmation, biochemical, Z-Lyte FRET, 384-well, p-Tyr peptide counterscreen; actives 28% (n = 1,300); shares compounds with Hck-Nef inh; Recombinant Hck-YEEI:Nef, Z-Lyte FRET kinase assay; calls only at 10 µM; AID 463188, 2010;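 active = average inhibition of at least 50%, with Z-scores no higher than 3 in both the phospho-tyrosine peptide and fluorescence counterscreens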
A number is an active result; . = inactive; / = no result given; + = active, no number; [ ] = dose if it differs, or a comment.

SMILES	Hck-Nef inh	Mcl1 Noxa PPI	Mcl-1 Bim block	14-3-3 Bad PPI	Pf gamet viab	Mcl1-Bid inh	Hck Nef conf
CC[C@H](C)[C@H](NC(N)=O)C(=O)Nc1ccc(OC)c(Cl)c1	.	.	.	.	.	.	/
O=C(NCC1CCCO1)c1ccc2c(=O)n(Cc3ccc(Cl)cc3)c(=S)[nH]c2c1 (centres undefined)	.	.	.	.	.	.	/
CCC(C)NC(=O)COC(=O)c1ccccc1OCC(=O)Nc1ccc(Br)cc1 (centres undefined)	.	.	.	.	.	.	/
COc1ccc(CCn2c(SCC(=O)Nc3cc(C)on3)nc3ccsc3c2=O)cc1OC	65	.	.	.	/	.	.
CN(CC(=O)Nc1ccccc1Cl)C(=O)COC(=O)CNC(=O)c1ccc(Br)o1	.	/	/	/	.	/	/
O=C(/C=C/c1cn(-c2ccccc2)nc1-c1ccccc1)Nc1ccc(C(=O)O)cc1	.	.	.	.	.	.	/
CCOC(=O)C1C(=O)C=C(/C=C/c2ccccc2)CC1c1ccc(Cl)cc1 (centres undefined)	.	.	.	.	.	.	/
COc1cc(/C=C2\SC(=N)N(c3ccc(F)cc3)C2=O)ccc1O	76.8	53.2	.	.	.	.	.
Cc1cc(/C=C(/C#N)c2nc3ccccc3[nH]2)c(C)n1-c1ccccc1C(=O)O	.	.	.	.	.	.	/
CCc1ccc(-n2cccc2/C=C2/C(=N)N3C(=NC2=O)SN=C3S(C)(=O)=O)cc1	.	93.9	.	.	.	.	/
O=C(CN1CC[n+]2c(-c3cccs3)csc21)c1ccc(Br)cc1	.	.	.	.	.	.	/
O=C1/C(=C\c2ccco2)SC(=S)N1C1CCS(=O)(=O)C1 (centres undefined)	69	.	/	.	.	.	.
CCN(CC)c1ccc2c(Cl)c(Br)c(=O)oc2c1	.	.	.	.	/	.	/
C#CCOCCOCCOCCNc1nc(N2CCN(C(=O)C([C@@H](C)CC)n3cc(C(N)CC(C)C)nn3)CC2)nc(N2CCN(C(=O)[C@H](CCC(=O)O)n3cc(C(N)CC(C)C)nn3)CC2)n1 (some centres undefined)	.	.	.	.	/	.	/
Cc1cc(-c2csc(NC(=O)c3ccccc3C(F)(F)F)n2)c(C)n1Cc1ccccc1	.	.	.	.	/	.	/
Cc1nnc(SCC(=O)N2N=C(c3ccc(Cl)cc3)CC2c2ccco2)[nH]c1=O (centres undefined)	50.4	53.3	.	.	.	.	.
N=c1c(C(=O)NCc2ccc(F)cc2)cc2c(=O)n3ccccc3nc2n1CCCN1CCOCC1	69	.	.	.	/	.	/
Nc1c(C(=O)NC2CC2)sc2nc3c(c(-c4ccco4)c12)CC/C3=C/c1ccco1	85	97	.	.	/	84	.
Cc1ccc2occ(C3NC(C(=O)O)CS3)c(=O)c2c1 (centres undefined)	83	.	.	.	/	.	+
CCOC(=O)c1c(NC(=O)CN(C)C)sc(C(=O)N(CC)CC)c1C	.	.	.	.	/	70	/
O=Cc1cc(N=Nc2ccccc2Cl)ccc1O	57	.	.	.	.	.	+
CCC12CN3CC(CC)(CN(C1)C3c1ccc([N+](=O)[O-])o1)C2=O (centres undefined)	50.1	.	.	.	/	.	.
C/C(=N\NC(=O)c1nn(C)c(C)c1Br)c1cccc(NC(=O)c2ccc(F)cc2)c1	.	.	.	.	.	.	/
C#CCOCCOCCOCCNc1nc(N2CCN(C(=O)[C@H](CCCCN)n3cc([C@@H](N)CO)nn3)CC2)nc(N2CCN(C(=O)[C@H](Cc3cc4ccccc4[nH]3)n3cc([C@@H](N)CO)nn3)CC2)n1	.	.	/	.	/	.	/
COC(=O)N=Nc1c(O)[nH]c2ccc(Br)cc12	.	.	/	.	.	.	/
SMILES	Hck-Nef inh	Mcl1 Noxa PPI	Mcl-1 Bim block	14-3-3 Bad PPI	Pf gamet viab	Mcl1-Bid inh	Hck Nef conf
O=C(c1cccc(F)c1)N1CCC(N2CCOCC2)CC1	.	.	.	74.2	.	.	/
CC(=O)Nc1ccc(N=Cc2c(O)c(C(=O)Nc3ccccc3)cc3ccccc23)cc1	68.9	84.4	.	.	.	70.6	.
COc1ccc(NC(=O)c2cc3cccc(OC)c3oc2=Nc2ccc(C(=O)O)cc2)cc1OC	.	77	.	.	.	.	/
CC1=NOC(=O)/C1=C\c1ccc(-c2ccc(Br)cc2)o1	113.2	65.8	.	.	/	.	.
Clc1ccc(C2=NN(c3ccccc3)C(c3ccco3)C2)cc1 (centres undefined)	60.2	.	/	.	.	.	.
COc1cc(OC)cc(C(=O)N=c2sc3ccccc3n2C)c1	81.4	.	.	.	.	.	.
CCC(Oc1ccccc1)C(=O)NCc1ccc(S(N)(=O)=O)cc1 (centres undefined)	.	.	.	.	60.8	.	/
Cc1ccc(-n2c(Cl)c(Cl)nc(Cl)c2=O)cc1	.	.	.	.	/	.	/
N#Cc1c2nc3ccccc3nc2n2cc(NC(=O)c3ccc(F)cc3)ccc12	72.2	111.3	.	78.0[fluorescence artefact?]	.	86.0	.
Cc1ccc(C(=O)Cn2nc(C(=O)O)c3ccccc3c2=O)cc1C	.	.	/	.	.	.	/
Cc1nc(/C(N)=N/OC(=O)c2ccc(Cl)cc2)c(C(F)(F)F)o1	.	.	/	.	.	.	/
O=C1N=C(N2CCN(c3ccccc3)CC2)S/C1=C/c1ccco1	52	.	/	.	.	.	.
O=C(OCc1cc(=O)n2c(n1)sc1ccccc12)c1cccc(O)c1	.	66.8	.	.	.	.	/
Cc1[nH]c2ccccc2c1C(=O)CSc1nc2ncc(Cl)cc2[nH]1	72	.	.	.	.	.	+
COc1ccc(C(=O)N2CC(c3ccccc3)CC2=O)cc1 (centres undefined)	.	.	/	.	.	.	/
Cn1c(=O)c2c(nc(SCC(=O)c3cccs3)n2Cc2ccc(F)cc2)n(C)c1=O	.	.	.	.	/	.	/
COc1ccccc1NC(=O)CSc1nnnn1-c1ccccc1OC	/	/	/	/	.	/	/
O=C(N/N=C/C=C\c1ccco1)c1ccccn1	.	.	/	.	.	.	/
COC(=O)c1ccc2nc(NC(=O)C(C)(C)C)sc2c1	.	.	.	.	/	.	/
COCc1[nH][nH]c(=O)c1C=Nc1ccc(Oc2ccccc2)cc1	91	.	.	.	.	.	+
COc1cc(C(=O)OCC(=O)NCc2ccco2)cc(OC)c1OC	.	.	.	.	.	.	/
O=C(OCC(=O)N1CCN(C(=O)c2ccco2)CC1)c1cc(-c2cccc(Br)c2)nc2ccccc12	.	.	.	.	.	.	/
COc1cc(/C=C2\SC(c3ccccc3)=NC2=O)cc(Cl)c1O	50	73	.	.	.	.	+

Assay outcomes from PubChem.
